From PubChem BioAssay (NCATS)
Results filed as inconclusive are left out. The source made the active and inactive calls. Unless noted, calls come from the whole dose curve; as a rule, active = well fitted curve in either direction with a large enough effect (not every such curve was filed as active); inconclusive = small, poorly fitted or top-dose-only effect, or another doubt; inactive = flat fitted curve, though single readings scatter.

Tests used:
[1] = molecular target: Lysosomal acid glucosylceramidase (Homo sapiens) (UniProt P04062); assay: Glucocerebrosidase-p2 (AID 348; in the data active = potency below about 10 µM; note: potency is the fitted concentration of half-maximal effect); settings: purified GBA, blue fluorogenic substrate, 40 min
Procedure, shortened: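 Normal human glucocerebrosidase (0.2 nM) with blue fluorogenic substrate (80 uM final) in citrate/phosphate pH 5.9 with 10mM sodium taurocholate, 0.01% tween-20; 40 min RT, NaOH/glycine stop; fluorescence Ex 365/Em 440; AC50 from a titration from 0.6 nM upwards.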

[2] = AP1 Signaling Pathway (AID 357); settings: ME-180 AP-1-bla reporter, EGF-induced, beta-lactamase ratio, 5 h; at 7.69 µM (top of the series) unless noted; note: % is set by controls: 0 for no effect and ±100 for the full control effect
Procedure, shortened: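 AP-1-bla ME-180 cells with beta-lactamase reporter under AP-1 response element, stimulated with EC50 EGF; compounds titrated, 5 hours at 37 degrees Celsius. CCF4 read at 460/530 nm ratio; positive and negative modulators judged by AC50.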

[3] = NFAT Signaling Pathway (AID 444); settings: Jurkat NFAT-bla M1, carbachol, beta-lactamase ratio, 5 h; at 7.69 µM (top of the series) unless noted;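 note: carbachol stimulus at about its EC50 of 1 µM final; % is set by controls: 0 for no effect and ±100 for the full control effect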
Procedure, shortened: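 Jurkat cells with NFAT-driven β-lactamase reporter and co-expressed M1 receptor, stimulated with carbachol (final 1 uM, ~EC50), compound titration, 5 h at 37 °C. CCF4 loaded 1 h at RT; 460/530 nm ratio gave %activity and AC50.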

[4] = Stat Signaling Pathway (AID 446); settings: ME-180 SIE beta-lactamase reporter, IL-6 stimulated, 5 h; at 7.69 µM (top of the series) unless noted;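 note: ME-180 cervical cancer cells given 40 pM IL-6 alongside compound; SIE-controlled beta-lactamase reporter measured as 460/530 nm FRET emission ratio; % is set by controls: 0 for no effect and ±100 for the full control effect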
Procedure, shortened: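 Emission at 460 and 530 nm (excitation 405 nm) reports SIE-controlled beta-lactamase in ME-180 cells. Cells received compound with 40 pM IL-6 for 5 hrs at 37 C; data scaled between 300 pM IL-6 and 125 nM JAK-inhibitor controls.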

[5] = molecular target: Glucocorticoid receptor (Homo sapiens) (UniProt P04150); assay: GR-GFP Redistribution (AID 450;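 active = compounds whose dose series gives a full or clear partial fitted curve of increased nuclear translocation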; note: potency is the fitted concentration of half-maximal effect); settings: U2OS GR-GFP nuclear translocation, laser cytometry, 2 h
[6] = molecular target: Glucocorticoid receptor (Homo sapiens) (UniProt P04150); assay: GR-EFC Redistribution (AID 451; calls by dose curve; note: potency is the fitted concentration of half-maximal effect); settings: CHO-K1 GR-EFC translocation, beta-gal luminescence, 2 h
Procedure, shortened: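 CHO-K1 cells expressing nuclear EA and GR-ED fragments of b-gal; compounds titrated up to 46 uM final, 2 h at 37 C. GR nuclear translocation read as complemented b-gal luminescence after 1 h RT detection.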

[7] = molecular target: Mitogen-activated protein kinase 10 (Mus musculus) (UniProt Q61831); assay: JNK3 AlphaScreen Assay (AID 530); settings: JNK3 lysate, c-Jun phosphorylation; series mostly up to 57.1 µM;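 note: kinase came from lysate of stimulated human HepG2 cells; signal reports phosphorylation of biotinylated GST-cJun 1-79 at Ser73 with 10 µM ATP; % is set by controls: 0 for no effect and ±100 for the full control effect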
Procedure, shortened: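 HepG2 lysate (IL-1b/TNFa pre-activated) + biotin-GST-cJun 1-79 + anti-pSer73 cJun; cpd titration, 15 min RT; ATP 10 uM start; Tris pH 7.6, MgCl2, DTT, vanadate; beads in EDTA buffer; AlphaScreen.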

[8] = molecular target: 3',5'-cyclic-AMP phosphodiesterase 4B (Homo sapiens) (UniProt Q07343); assay: qHTS Assay for Inhibitors of PDE-IV (AID 607; active = well fitted activation curve with a large enough effect in the main read-out, with a control signal flat, not every such curve was filed as active; note: % of control where 0% means no effect); settings: HEK293 ACTOne CNG channel cells, membrane potential fluorescence; series mostly up to 22.9 µM
Procedure, shortened: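 The readout is membrane depolarisation from a cAMP-sensing CNG channel, detected with a potential dye at ex 535/em 590. Cells were HEK293-derived (endogenous PDE-IV) at 1000 cells/well, titrated up to 22.9 uM final.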

[9] = Confirmation and Secondary Assay for Modulators of Hemoglobin Beta Chain Splicing at IVS2 654 locus (AID 910; active = well fitted curve in the direction sought with a large enough effect; an effect the other way counts as inactive or inconclusive;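 note: HeLa cells stably carrying EGFP split by mutant beta-globin IVS2-654 intron; % of control where 0% means no effect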); settings: HeLa EGFP-654 splicing reporter, GFP fluorescence, 48 h; series mostly up to 38.3 µM
Procedure, shortened: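 HeLa cells stably expressing EGFP interrupted by β-globin IVS2-654 intron, seeded overnight in Opti-MEM/2% FCS, then treated 2 days at 37 °C. Restored splicing read as total peak GFP intensity per well by laser scanning cytometry (488 nm excitation, 500–520 nm emission); 500 nM antisense PNA as control.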

[10] = Confirmation and Secondary Assay for Modulators of Hemoglobin Beta Chain Splicing at IVS2 705 locus (AID 930; active = well fitted curve in the direction sought with a large enough effect; an effect the other way counts as inactive or inconclusive;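 note: HeLa cells stably expressing the EGFP-705 splicing reporter; GFP fluorescence per well restored by corrected splicing of the IVS2-705 intron in EGFP; % of control where 0% means no effect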); settings: HeLa EGFP-705 splicing reporter, GFP fluorescence, 48 h; series mostly up to 38.3 µM
Procedure, shortened: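 First, HeLa EGFP-705 cells are seeded at 500/well in Optimem with 2% FCS and left overnight. Next, compound or DMSO is added for 2 days. Finally wells are laser-scanned and total peak GFP intensity scored.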

[11] = qHTS Assay for Lipid Storage Modulators (AID 1519; calls by dose curve); settings: Drosophila S3 cells, BODIPY lipid droplet/cell ratio, laser cytometry, cells loaded with oleic acid; for activity change, negative = inhibition: at 57.5 µM (top of the series)
Procedure, shortened: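 Cells seeded at 5,000 per well were treated with compounds over a concentration series and loaded with oleic acid (400 uM, as added). Lipid droplet fluorescence (488 nm excitation, 500-530 nm channel) was read by laser-scanning cytometry and normalized to 20 uM Triacsin C.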

[12] = Primary qHTS for small molecule stabilizers of the endoplasmic reticulum resident proteome: Secreted ER Calcium Modulated Protein (SERCaMP) assay (AID 1508630; active = well fitted curve in the direction sought with a large enough effect; an effect the other way counts as inactive or inconclusive; note: % is set by controls: 0 for no effect and ±100 for the full control effect); settings: SH-SY5Y GLuc-SERCaMP (Gaussia luciferase released on ER calcium loss) secretion, thapsigargin, luminescence; series mostly up to 38.4 µM
Procedure, shortened: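 The SH-SY5Y reporter protocol was run at 3 concentrations up to 38.3 uM (primary) or 11 concentrations (follow-up): 16 h compound, 100 nM thapsigargin for 4 h, then extracellular luciferase luminescence.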

[13] = qHTS Assay for Identification of Small Molecule Agonists for Hypoxia Response Element Signaling Pathway (AID 914; active = well fitted activation curve with a large enough effect in the signal ratio, with a control signal flat, not every such curve was filed as active; the % refers to the signal ratio; note: % of control where 0% means no effect); settings: ME-180 (cervical carcinoma) HRE-bla reporter, beta-lactamase ratio, CoCl2, 17 h; activation: stronger effect = higher value
Procedure, shortened: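 Positive modulation of EC50 CoCl2-induced hypoxia response element signaling is measured in ME-180 cells with a beta-lactamase reporter. Compounds are titrated, incubation runs 17 hours, and %Activity derives from the blue/green ratio.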

[14] = molecular target: Ubiquitin carboxyl-terminal hydrolase 1 (Homo sapiens) (UniProt O94782); assay: Inhibitors of USP1/UAF1: Pilot qHTS (AID 504865; active = well fitted curve in the direction sought with a large enough effect; an effect the other way counts as inactive or inconclusive;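 note: rhodamine fluorescence freed from ubiquitin-rhodamine substrate followed over time; top concentration of the series differs between compounds; % is set by controls: 0 for no effect and ±100 for the full control effect; nearly all actives have a fitted effect of over 35% in size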); settings: purified USP1/UAF1, Ub-rhodamine cleavage fluorescence; series mostly up to 54.9 µM
Procedure, shortened: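 Kinetic fluorescence assay: 1nM USP1/UAF1, 15 min compound preincubation, then 150nM Ub-Rho; 480/540 nm.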

[15] = measured here: cell count channel max response
[16] = measured here: lipid channel max response

3',5'-cyclic-AMP phosphodiesterase 4B (Homo sapiens), sequence (Q07343 whole entry, looked up): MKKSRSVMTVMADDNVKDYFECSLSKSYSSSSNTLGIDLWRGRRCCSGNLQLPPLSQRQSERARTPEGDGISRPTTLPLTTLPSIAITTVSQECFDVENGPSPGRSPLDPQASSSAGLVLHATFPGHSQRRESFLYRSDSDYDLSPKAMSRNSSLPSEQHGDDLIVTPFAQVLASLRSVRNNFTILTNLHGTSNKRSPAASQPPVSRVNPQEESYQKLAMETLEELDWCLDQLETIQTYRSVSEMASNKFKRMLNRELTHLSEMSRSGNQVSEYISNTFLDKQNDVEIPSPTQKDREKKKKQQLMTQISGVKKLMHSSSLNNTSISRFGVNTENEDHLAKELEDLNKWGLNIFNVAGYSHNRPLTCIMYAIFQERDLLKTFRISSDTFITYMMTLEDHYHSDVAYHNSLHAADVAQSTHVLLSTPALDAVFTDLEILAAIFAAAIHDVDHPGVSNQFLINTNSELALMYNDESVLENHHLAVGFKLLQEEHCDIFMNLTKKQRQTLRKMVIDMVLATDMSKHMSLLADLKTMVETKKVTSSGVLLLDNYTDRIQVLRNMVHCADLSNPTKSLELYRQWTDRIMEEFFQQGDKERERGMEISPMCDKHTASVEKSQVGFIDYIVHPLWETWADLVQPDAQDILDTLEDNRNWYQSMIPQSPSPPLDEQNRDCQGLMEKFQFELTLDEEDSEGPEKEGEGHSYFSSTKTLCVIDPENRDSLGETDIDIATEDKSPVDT
Glucocorticoid receptor (Homo sapiens), sequence (P04150 whole entry, looked up, the tested form may be a part): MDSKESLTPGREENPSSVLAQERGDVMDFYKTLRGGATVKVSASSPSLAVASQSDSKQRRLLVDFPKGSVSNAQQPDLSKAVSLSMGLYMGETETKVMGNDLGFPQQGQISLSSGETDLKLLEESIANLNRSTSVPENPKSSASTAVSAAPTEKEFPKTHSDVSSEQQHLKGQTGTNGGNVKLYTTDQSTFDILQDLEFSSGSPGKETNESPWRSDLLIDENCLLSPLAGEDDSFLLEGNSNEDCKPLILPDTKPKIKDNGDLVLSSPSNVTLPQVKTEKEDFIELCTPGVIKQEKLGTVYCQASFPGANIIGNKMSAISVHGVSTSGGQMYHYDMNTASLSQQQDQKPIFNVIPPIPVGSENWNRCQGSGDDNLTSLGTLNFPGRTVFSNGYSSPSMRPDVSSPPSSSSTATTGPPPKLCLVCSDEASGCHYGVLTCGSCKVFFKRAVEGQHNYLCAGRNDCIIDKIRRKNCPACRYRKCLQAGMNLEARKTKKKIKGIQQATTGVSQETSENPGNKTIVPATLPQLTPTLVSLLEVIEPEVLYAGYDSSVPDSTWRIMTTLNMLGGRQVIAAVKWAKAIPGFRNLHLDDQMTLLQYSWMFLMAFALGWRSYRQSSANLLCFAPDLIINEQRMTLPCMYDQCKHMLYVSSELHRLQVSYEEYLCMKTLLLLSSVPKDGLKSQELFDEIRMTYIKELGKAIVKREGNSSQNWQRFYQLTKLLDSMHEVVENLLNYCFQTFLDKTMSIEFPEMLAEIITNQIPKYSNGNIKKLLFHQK
Lysosomal acid glucosylceramidase (Homo sapiens), sequence (P04062 whole entry, looked up): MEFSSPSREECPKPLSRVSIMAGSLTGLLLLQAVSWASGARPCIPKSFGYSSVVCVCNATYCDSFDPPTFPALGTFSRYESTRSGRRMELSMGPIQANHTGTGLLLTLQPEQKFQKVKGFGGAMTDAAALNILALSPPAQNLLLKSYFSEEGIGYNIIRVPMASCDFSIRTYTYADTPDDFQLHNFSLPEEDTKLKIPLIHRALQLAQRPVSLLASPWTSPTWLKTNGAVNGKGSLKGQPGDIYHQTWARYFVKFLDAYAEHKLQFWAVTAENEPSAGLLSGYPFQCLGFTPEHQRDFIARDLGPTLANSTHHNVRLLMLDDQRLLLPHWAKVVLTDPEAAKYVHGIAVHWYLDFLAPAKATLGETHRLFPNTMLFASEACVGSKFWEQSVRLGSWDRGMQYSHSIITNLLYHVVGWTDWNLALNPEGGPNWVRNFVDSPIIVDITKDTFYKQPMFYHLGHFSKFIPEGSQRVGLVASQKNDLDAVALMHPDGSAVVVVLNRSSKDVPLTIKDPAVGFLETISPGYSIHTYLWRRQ
Ubiquitin carboxyl-terminal hydrolase 1 (Homo sapiens), sequence (O94782 whole entry, looked up): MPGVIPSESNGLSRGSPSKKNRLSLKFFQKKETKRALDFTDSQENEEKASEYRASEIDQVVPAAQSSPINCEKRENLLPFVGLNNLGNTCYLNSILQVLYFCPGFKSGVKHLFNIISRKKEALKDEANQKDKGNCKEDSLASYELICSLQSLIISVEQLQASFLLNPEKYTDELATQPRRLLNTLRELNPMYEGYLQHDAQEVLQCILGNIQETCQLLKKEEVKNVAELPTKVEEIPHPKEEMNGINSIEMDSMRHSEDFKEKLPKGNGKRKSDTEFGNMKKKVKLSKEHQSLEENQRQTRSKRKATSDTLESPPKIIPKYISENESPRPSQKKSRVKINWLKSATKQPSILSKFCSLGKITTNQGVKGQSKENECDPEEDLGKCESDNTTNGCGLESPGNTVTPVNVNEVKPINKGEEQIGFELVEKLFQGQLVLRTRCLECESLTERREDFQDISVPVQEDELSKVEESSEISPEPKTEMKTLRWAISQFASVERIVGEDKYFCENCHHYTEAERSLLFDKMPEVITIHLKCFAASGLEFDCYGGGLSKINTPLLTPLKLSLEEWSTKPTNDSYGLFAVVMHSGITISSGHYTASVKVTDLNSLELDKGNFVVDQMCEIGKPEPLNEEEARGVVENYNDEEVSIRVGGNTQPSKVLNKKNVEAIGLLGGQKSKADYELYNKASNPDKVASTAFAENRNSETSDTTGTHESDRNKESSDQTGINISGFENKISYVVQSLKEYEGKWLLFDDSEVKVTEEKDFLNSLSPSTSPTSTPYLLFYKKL

| SMILES | Potency [1] | activity change, negative = inhibition [2] | activity change, negative = inhibition [3] | activity, negative = inhibition [4] | Potency [5] | Potency [6] | Potency [7] | Potency [8] | Potency [9] | outcome [10] | activity change, negative = inhibition [11] | max response [11, 15] [%] | max response [11, 16] [%] | outcome [12] | activation [13] | Potency [14] |
| --- | --- | --- | --- | --- | --- | --- | --- | --- | --- | --- | --- | --- | --- | --- | --- | --- |
| Cc1ccccc1-c1nc(NCCN2CCOCC2)c2ccccc2n1 | > 11.4 µM (inactive) | -10.8% (inactive) | -9.08% (inactive) | -0.303% (inactive) | > 46 µM (inactive) | > 46 µM (inactive) | inactive | inactive | inactive | inactive | 8.15% (inactive) | 17.4 | 26.1 | inactive | – | – |
| COc1ccccc1CNc1ncncc1-c1ccccc1CN(C)C | > 11.4 µM (inactive) | -14.2% (inactive) | -25.5% (inactive) | 6.72% (inactive) | > 46 µM (inactive) | > 46 µM (inactive) | inactive | inactive | inactive | inactive | 5.27% (inactive) | 12.7 | 17.5 | inactive | -9.29% (inactive) | inactive |
| CC(=O)N1CCC2(CC1)CN(c1cccc(-c3ccccc3)c1)C2 | > 11.4 µM (inactive) | -4.65% (inactive) | 16.1% (inactive) | 1.02% (inactive) | – | > 46 µM (inactive) | inactive | inactive | – | – | 6.04% (inactive) | 6.96 | 17.4 | inactive | – | – |
| Cc1noc(C)c1-c1nc(NCc2cccnc2)c2ccccc2n1 | > 11.4 µM (inactive) | 2.83% (inactive) | -10.7% (inactive) | -14.2% (inactive) | > 46 µM (inactive) | > 46 µM (inactive) | inactive | – | inactive | inactive | 11.8% (inactive) | 12.2 | 21 | inactive | – | – |
| COCC(=O)N1CCC2(CC1)CN(c1ccc(-c3ccccc3)cc1)C2 | > 11.4 µM (inactive) | 2.14% (inactive) | 14.1% (inactive) | -17.6% (inactive) | – | > 46 µM (inactive) | inactive | inactive | – | – | 2.72% (inactive) | -7.54 | -3.13 | inactive | – | – |
| CC(C)CN1CC[C@@]2(CCCN(C(=O)c3cccc(F)c3)C2)C1 | > 11.4 µM (inactive) | -9.55% (inactive) | -0.696% (inactive) | 6.14% (inactive) | – | > 46 µM (inactive) | inactive | inactive | – | – | 1.5% (inactive) | 13.4 | 19.5 | inactive | – | – |
| COc1ccc(CNc2ncncc2-c2ccccc2Cl)c(OC)c1 | > 11.4 µM (inactive) | -16.1% (inactive) | -7% (inactive) | 15.1% (inactive) | – | > 46 µM (inactive) | inactive | inactive | inactive | inactive | 5.27% (inactive) | -5 | 2.12 | inactive | – | inactive |
| COc1ccc(NC(=O)N2CC3(CCNCC3)C2)cc1 | > 11.4 µM (inactive) | 7.88% (inactive) | 6.29% (inactive) | -3.83% (inactive) | – | > 46 µM (inactive) | inactive | – | – | – | 5.62% (inactive) | 12.7 | 23 | inactive | – | – |
| COc1ccc(-n2c(=O)cnc3cnc(Nc4ccccc4)nc32)cc1 | > 11.4 µM (inactive) | -13.4% (inactive) | 5.4% (inactive) | -1.48% (inactive) | > 9.22 µM (inactive) | > 46 µM (inactive) | inactive | – | – | – | 7.14% (inactive) | 8.28 | 18.1 | inactive | – | – |
| Cc1noc(C)c1C(=O)N1CCC2(CCCN(C(=O)Nc3cccc(C#N)c3)C2)CC1 | > 11.4 µM (inactive) | -3.54% (inactive) | -25.9% (inactive) | -0.0853% (inactive) | – | > 46 µM (inactive) | inactive | inactive | – | – | 9.42% (inactive) | 12.8 | 23.7 | inactive | – | – |
| Cn1cccc1C(=O)N1CCC2(CC1)CN(C(=O)Nc1cccc(F)c1)C2 | > 11.4 µM (inactive) | 5.05% (inactive) | 6.99% (inactive) | -4.36% (inactive) | – | > 46 µM (inactive) | inactive | – | – | – | 2.3% (inactive) | -3.47 | 0.81 | inactive | – | – |
| CC(=O)N1CCC2(CC1)CCN(c1ncccn1)CC2 | > 11.4 µM (inactive) | -16.8% (inactive) | -1.48% (inactive) | 10.5% (inactive) | – | > 46 µM (inactive) | inactive | inactive | – | – | 4.77% (inactive) | 8.06 | 17.2 | inactive | – | – |
| O=C(c1ccncc1)N1CCC[C@@]2(CCN(C(c3ccccc3)c3ccccc3)C2)C1 | > 11.4 µM (inactive) | -4.57% (inactive) | 17.1% (inactive) | 0.76% (inactive) | – | > 46 µM (inactive) | inactive | – | – | – | -4.39% (inactive) | -3.62 | -3.76 | inactive | – | – |
